PubChem BioAssay (EPA / NIEHS)
Where “and” joins values, the source holds several entries; their conditions need not be identical. Equal entries are not always repeated. More than one record can exist for a structure, and the calls need not agree. Calls of active or inactive are those of the source. Rule for the calls: active = hit-call score of the fitted dose curve at least 0.9, where 1 is the maximum; inactive = score below 0.9.

How the values were obtained:
[1] = read-out: Intercellular Adhesion Molecule 1 (ICAM1), ICAM1 (gene 3383); test: BSK_BE3C_ICAM1: BioMAP Diversity Plus: BE3C Assay for Intercellular Adhesion Molecule 1 (ICAM1) Biomarker Activity (AID 2284278); conditions: primary human bronchial epithelial cells;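 note: cell-surface ICAM-1 protein level quantified by ELISA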
Outline: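 ELISA read-out of ICAM-1 on human lung bronchial epithelial primary cells, 24 h post-dosing; positive-direction curve fit, DMSO = baseline. SRB total-protein staining of parallel cultures flagged overt cytotoxicity.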

[2] = read-out: Interferon-inducible T-cell alpha chemoattractant (ITAC), CXCL11 (gene 6373); test: BSK_BE3C_ITAC: BioMAP Diversity Plus: BE3C Assay for Interferon-inducible T-cell alpha chemoattractant (ITAC) Biomarker Activity (AID 2284279); conditions: primary human bronchial epithelial cells
Outline: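 ELISA read-out of I-TAC after 24 h chemical dosing of human lung primary bronchial epithelial cells; gain-of-signal fit vs DMSO baseline. Parallel SRB total-protein staining (0.1% SRB, 10% TCA fixation, 560 nm) assessed cytotoxicity.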

[3] = read-out: Interleukin-8 (IL8), CXCL8 (gene 3576); test: BSK_BE3C_IL8: BioMAP Diversity Plus: BE3C Assay for Interleukin-8 (IL8) Biomarker Activity (AID 2284280); conditions: primary human bronchial epithelial cells
Outline: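 Primary human bronchial epithelial cells (BE3C system) were exposed to test chemical for 24 h, and IL-8 levels were then measured by ELISA. Activity was fitted in the positive (gain-of-signal) direction against a DMSO negative-control baseline.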

[4] = read-out: Epidermal growth factor receptor (EGFR), EGFR (gene 1956); test: BSK_BE3C_EGFR: BioMAP Diversity Plus: BE3C Assay for Epidermal growth factor receptor (EGFR) Biomarker Activity (AID 2284281); conditions: primary human bronchial epithelial cells
Outline: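 Human primary bronchial epithelial cells were exposed to compound for 24 h, and cell-surface EGFR was then quantified by ELISA. Activity was fitted in the positive direction against the DMSO vehicle baseline.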

KRT18 (gene 3875) = test: BSK_BE3C_Keratin818: BioMAP Diversity Plus: BE3C Assay for Keratin 818 Biomarker Activity (AID 2284282); conditions: primary human bronchial epithelial cells
Outline: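 ELISA read-out of Keratin 8/18 in BE3C human bronchial epithelial cultures, 24 h post-dosing; positive-direction fit vs DMSO baseline.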

[5] = read-out: Matrix Metallopeptidase 9 (MMP9), MMP9 (gene 4318); test: BSK_BE3C_MMP9: BioMAP Diversity Plus: BE3C Assay for Matrix Metallopeptidase 9 (MMP9) Biomarker Activity (AID 2284283); conditions: primary human bronchial epithelial cells
Outline: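 ELISA read-out of MMP-9 after 24 h compound exposure of human lung bronchial epithelial primary cells (BE3C). Fit in gain direction vs DMSO negative control; total protein by SRB in parallel cultures flagged overt cytotoxicity.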

[6] = read-out: Plasminogen activator inhibitor-1 (PAI1), SERPINE1 (gene 5054); test: BSK_CASM3C_PAI1: BioMAP Diversity Plus: CASM3C Assay for Plasminogen activator inhibitor-1 (PAI1) Biomarker Activity (AID 2284284); conditions: primary human coronary artery smooth muscle cells
[7] = read-out: Monocyte Chemoattractant Protein-1 (MCP1), CCL2 (gene 6347); test: BSK_hDFCGF_MCP1: BioMAP Diversity Plus: hDFCGF Assay for Monocyte Chemoattractant Protein-1 (MCP1) Biomarker Activity (AID 2284285); conditions: primary human foreskin fibroblasts
Outline: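 MCP-1 ELISA readout was taken 24 hours after dosing primary human dermal fibroblasts in the hDFCGF system, with DMSO as baseline. Parallel sulforhodamine B staining of total protein tracked overt cytotoxicity.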

[8] = read-out: Intercellular Adhesion Molecule 1 (ICAM1), ICAM1 (gene 3383); test: BSK_hDFCGF_ICAM1: BioMAP Diversity Plus: hDFCGF Assay for Intercellular Adhesion Molecule 1 (ICAM1) Biomarker Activity (AID 2284287); conditions: primary human foreskin fibroblasts
Outline: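 ICAM-1 ELISA readout 24 h after dosing, DMSO as baseline, in human dermal foreskin fibroblast cultures. Cytotoxicity checked in parallel wells by SRB staining (0.1% SRB, 10% TCA fixation, 560 nm).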

[9] = read-out: TIMP metallopeptidase inhibitor 2 (TIMP2), TIMP2 (gene 7077); test: BSK_hDFCGF_TIMP2: BioMAP Diversity Plus: hDFCGF Assay for TIMP metallopeptidase inhibitor 2 (TIMP2) Biomarker Activity (AID 2284289); conditions: primary human foreskin fibroblasts
Outline: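 Primary human foreskin fibroblasts in the hDFCGF system, dosed for 24 h; TIMP-2 level measured by ELISA, fitted in the positive direction against DMSO; cytotoxicity checked in parallel by sulforhodamine B total protein staining.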

[10] = read-out: Matrix Metallopeptidase 1 (MMP1), MMP1 (gene 4312); test: BSK_BF4T_MMP1: BioMAP Diversity Plus: BF4T Assay for Matrix Metallopeptidase 1 (MMP1) Biomarker Activity (AID 2284270); conditions: primary human bronchial epithelial cells with fibroblasts
Outline: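 MMP-1 quantified by ELISA in primary human bronchial epithelial/dermal fibroblast co-cultures, 24 hours post-dosing, with DMSO as baseline; parallel sulforhodamine B staining (560 nm) tracks overt cytotoxicity.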

[11] = read-out: Matrix Metallopeptidase 3 (MMP3), MMP3 (gene 4314); test: BSK_BF4T_MMP3: BioMAP Diversity Plus: BF4T Assay for Matrix Metallopeptidase 3 (MMP3) Biomarker Activity (AID 2284271); conditions: primary human bronchial epithelial cells with fibroblasts
Outline: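 MMP-3 level read by ELISA after 24 h chemical exposure of bronchial epithelial cell/dermal fibroblast co-cultures, fitted upward relative to DMSO. Parallel cultures stained with 0.1% SRB after TCA fixation gauge overt cytotoxicity.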

[12] = read-out: Tissue plasminogen activator (tPA), PLAT (gene 5327); test: BSK_BF4T_tPA: BioMAP Diversity Plus: BF4T Assay for Tissue plasminogen activator (tPA) Biomarker Activity (AID 2284272); conditions: primary human bronchial epithelial cells with fibroblasts
Outline: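 tPA level quantified by ELISA at 24 h post-treatment in bronchial epithelial/dermal fibroblast co-cultures, gain of signal scored against DMSO baseline. Parallel cultures stained with 0.1% SRB (560 nm) to flag overt cytotoxicity.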

[13] = read-out: Plasminogen Activator Inhibitor-1 (PAI1), SERPINE1 (gene 5054); test: BSK_BF4T_PAI1: BioMAP Diversity Plus: BF4T Assay for Plasminogen Activator Inhibitor-1 (PAI1) Biomarker Activity (AID 2284273); conditions: primary human bronchial epithelial cells with fibroblasts
Outline: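 PAI-1 levels quantified by ELISA 24 h post-dosing in bronchial epithelial cell plus dermal fibroblast cultures. Signal gain referenced to DMSO baseline. Sulforhodamine B total-protein staining of parallel wells checked cytotoxicity.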

[14] = BSK_BF4T_SRB: Viability Assessment in the BioMAP Diversity Plus: BF4T Assay (AID 2284274); conditions: primary human bronchial epithelial cells with fibroblasts
Outline: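 Cytotoxicity measured as total protein: cells fixed with 10% TCA, stained with 0.1% SRB, read at 560 nm. Bronchial epithelial/dermal fibroblast co-culture, 24 h after dosing, with positive-direction fitting relative to DMSO.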

[15] = read-out: urokinase Plasminogen Activator (uPA), PLAU (gene 5328); test: BSK_BF4T_uPA: BioMAP Diversity Plus: BF4T Assay for urokinase Plasminogen Activator (uPA) Biomarker Activity (AID 2284275); conditions: primary human bronchial epithelial cells with fibroblasts
Outline: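 uPA levels measured by ELISA at 24 hours in BF4T cultures (bronchial epithelial cells plus dermal fibroblasts) and compared with DMSO; cytotoxicity tracked in parallel cultures by sulforhodamine B staining.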

[16] = read-out: Matrix Metallopeptidase 9 (MMP9), MMP9 (gene 4318); test: BSK_BF4T_MMP9: BioMAP Diversity Plus: BF4T Assay for Matrix Metallopeptidase 9 (MMP9) Biomarker Activity (AID 2284276); conditions: primary human bronchial epithelial cells with fibroblasts
Outline: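 MMP-9 levels were measured by ELISA after 24 h exposure of bronchial epithelial cell/dermal fibroblast co-cultures, with DMSO as baseline. Parallel cultures were stained with 0.1% SRB after TCA fixation, read at 560 nm, to flag overt cytotoxicity.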

[17] = read-out: Interleukin-8 (IL8), CXCL8 (gene 3576); test: BSK_IMphg_IL8: BioMAP Diversity Plus: IMphg Assay for Interleukin-8 (IL8) Biomarker Activity (AID 2284277); conditions: primary human endothelial cells with macrophages
Outline: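 IL-8 levels were measured by ELISA 24 h after dosing in primary human venular endothelial cell–macrophage cultures, referenced to DMSO; parallel SRB staining monitored overt cytotoxicity.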

[18] = read-out: Vascular cell adhesion molecule 1 (VCAM1), VCAM1 (gene 7412); test: BSK_IMphg_VCAM1: BioMAP Diversity Plus: IMphg Assay for Vascular cell adhesion molecule 1 (VCAM1) Biomarker Activity (AID 2284286); conditions: primary human endothelial cells with macrophages
Outline: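 ELISA read-out of VCAM-1 on venular endothelial cell/macrophage co-cultures at 24 h post-treatment, with DMSO as baseline and positive-direction fitting. Parallel sulforhodamine B total-protein staining (560 nm) served as the overt cytotoxicity measure.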

CD40, CD40 (gene 958) = test: BSK_IMphg_CD40: BioMAP Diversity Plus: IMphg Assay for CD40 Biomarker Activity (AID 2284288); conditions: primary human endothelial cells with macrophages
Outline: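 ELISA read-out of cell-surface CD40 at 24 h in human venular endothelial cell/macrophage co-cultures. Activity fitted in the positive direction against DMSO; parallel SRB staining (560 nm) gauges overt cytotoxicity.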

Measured: AC50

c1ccc(OCCOc2ccccc2)cc1
inactive: [1] | [2] | [3] | [4] | KRT18 (gene 3875) | [5] | [6] | [7] | [8] | [9]
active: [9] 3.6 µM

CCn1cc(C(=O)O)c(=O)c2ccc(C)nc21
inactive: [1] | [2] | [3] | [4] | KRT18 (gene 3875) | [5] | [6] | [7] | [8] | [9]

C=C(C)C(=O)OCCC(F)(F)C(F)(F)C(F)(F)C(F)(F)C(F)(F)C(F)(F)C(F)(F)C(F)(F)F
active: CD40, CD40 (gene 958) 2.53 µM
inactive: [10] | [11] | [12] | [13] | [14] | [15] | [16] | [17] | [1] | [2] | [3] | [4] | KRT18 (gene 3875) | [5] | [6] | [7] | [18] | [8] | CD40, CD40 (gene 958) | [9]

C=C(F)C(=O)OC(C(F)(F)F)C(F)(F)F
active: CD40, CD40 (gene 958) 5.95 µM
inactive: [10] | [11] | [12] | [13] | [14] | [15] | [16] | [17] | [1] | [2] | [3] | [4] | KRT18 (gene 3875) | [5] | [6] | [7] | [18] | [8] | CD40, CD40 (gene 958) | [9]

CC(C)(CO)CO
inactive: [1] | [2] | [3] | [4] | KRT18 (gene 3875) | [5] | [6] | [7] | [8] | [9]

CC(C)CCCC(C)(C)O
inactive: [1] | [2] | [3] | [4] | KRT18 (gene 3875) | [5] | [6] | [7] | [8] | [9]

O=S(=O)(O)C(F)(F)C(F)(F)OC(F)(F)C(F)(F)F
inactive: [10] | [11] | [12] | [13] | [14] | [15] | [16] | [17] | [1] | [2] | [3] | [4] | KRT18 (gene 3875) | [5] | [6] | [7] | [18] | [8] | CD40, CD40 (gene 958) | [9]
active: [11] 36.9 µM | [17] 41.7 µM

OCC(F)(OC(F)(F)C(F)(OC(F)(F)C(F)(F)C(F)(F)F)C(F)(F)F)C(F)(F)F (stereo not given)
active: [12] 4.28 µM | [2] 5.2 µM | [7] 4.79 µM and 2.83 µM | [8] 5.06 µM and 2.52 µM | [9] 2.07 µM and 198 nM
inactive: [10] | [11] | [12] | [13] | [14] | [15] | [16] | [17] | [1] | [2] | [3] | [4] | KRT18 (gene 3875) | [5] | [6] | [18] | CD40, CD40 (gene 958)

CCCCN(CCO)CCO
active: [9] 4.34 µM
inactive: [1] | [2] | [3] | [4] | KRT18 (gene 3875) | [5] | [6] | [7] | [8] | [9]

O=C(O)C(F)(F)OC(F)(F)C(F)(F)OC(F)(F)C(F)(F)C(F)(F)C(F)(F)F
inactive: [10] | [12] | [13] | [14] | [15] | [16] | [17] | [1] | [3] | KRT18 (gene 3875) | [5] | [6] | [7] | [18] | [8] | CD40, CD40 (gene 958) | [9]
active: [11] 12.9 µM and 17.8 µM | [2] 7.77 µM and 7.6 µM | [4] 35 µM and 17.7 µM | CD40, CD40 (gene 958) 30 µM

CCCO[Si](OCCC)(OCCC)OCCC
inactive: [1] | [2] | [3] | [4] | KRT18 (gene 3875) | [5] | [6] | [7] | [8] | [9]

CC(=O)c1ccc(C)cc1
inactive: [1] | [2] | [3] | [4] | KRT18 (gene 3875) | [5] | [6] | [7] | [8] | [9]

O=C(O)C(F)(F)C(F)(F)C(F)(F)C(F)(F)C(F)(F)C(F)(F)C(F)(F)C(F)F
inactive: [10] | [11] | [14] | [15] | [16] | [17] | [1] | [2] | [3] | [4] | KRT18 (gene 3875) | [5] | [6] | [7] | [18] | [8] | CD40, CD40 (gene 958) | [9]
active: [10] 51.9 µM | [12] 4.37 µM and 2.45 µM | [13] 2.94 µM and 2.8 µM
